Test results from PMC4336329 (PLoS ONE, 2015).
Screen size: about 310,000 compounds; about 14,000 (4.5%) showed an effect of 50% or more. Effects have a minus sign here. The list comes from a sample in which strong results are over-represented; it also holds similar structures and randomly drawn compounds.

The compounds below were run against human ether-à-go-go-related gene (hERG) potassium channel (human, UniProt Q12809) (assay: primary screen, population patch clamp on CHO cells stably expressing hERG; higher = less effect of the substance).
human ether-à-go-go-related gene (hERG) potassium channel, sequence (Q12809 whole entry, looked up): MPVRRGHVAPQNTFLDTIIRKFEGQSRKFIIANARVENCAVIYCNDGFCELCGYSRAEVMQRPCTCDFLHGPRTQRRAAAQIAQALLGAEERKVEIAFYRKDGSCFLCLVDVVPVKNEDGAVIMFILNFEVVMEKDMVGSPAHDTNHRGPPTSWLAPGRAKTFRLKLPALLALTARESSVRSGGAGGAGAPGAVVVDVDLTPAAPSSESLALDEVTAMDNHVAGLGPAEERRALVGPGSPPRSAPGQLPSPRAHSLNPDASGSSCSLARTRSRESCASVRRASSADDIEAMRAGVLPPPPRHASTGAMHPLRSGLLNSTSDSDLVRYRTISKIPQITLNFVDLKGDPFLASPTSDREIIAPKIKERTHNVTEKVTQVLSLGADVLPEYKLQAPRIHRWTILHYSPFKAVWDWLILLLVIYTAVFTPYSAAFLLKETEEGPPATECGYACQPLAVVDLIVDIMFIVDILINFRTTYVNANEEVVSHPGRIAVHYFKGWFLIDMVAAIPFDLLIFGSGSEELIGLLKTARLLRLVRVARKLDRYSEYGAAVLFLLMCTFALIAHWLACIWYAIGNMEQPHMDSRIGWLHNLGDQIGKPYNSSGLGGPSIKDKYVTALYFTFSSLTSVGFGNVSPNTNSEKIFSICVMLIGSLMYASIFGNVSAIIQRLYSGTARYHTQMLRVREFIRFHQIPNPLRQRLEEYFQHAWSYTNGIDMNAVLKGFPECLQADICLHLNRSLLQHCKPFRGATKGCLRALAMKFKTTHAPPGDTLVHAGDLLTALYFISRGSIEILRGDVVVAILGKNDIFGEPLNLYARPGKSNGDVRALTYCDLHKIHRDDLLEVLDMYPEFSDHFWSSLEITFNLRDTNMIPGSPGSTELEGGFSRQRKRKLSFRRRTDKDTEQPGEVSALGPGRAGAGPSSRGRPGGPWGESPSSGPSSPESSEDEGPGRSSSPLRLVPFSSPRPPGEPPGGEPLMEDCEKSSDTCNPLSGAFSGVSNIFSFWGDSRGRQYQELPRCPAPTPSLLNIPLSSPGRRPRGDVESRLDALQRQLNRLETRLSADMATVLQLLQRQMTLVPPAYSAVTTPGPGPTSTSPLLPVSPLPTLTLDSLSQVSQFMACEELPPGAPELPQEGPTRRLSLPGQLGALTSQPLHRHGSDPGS
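Also: peak tail current of the secondary pulse compared with the same well before compound.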

First: O=C(NCc1ccc(F)cc1)C1CC(=O)N(Cc2ccco2)C1 (centres unmarked)
Second: Fc1ccc(CNCc2cccc(Br)c2)cc1
The “hERG current change (%, negative = inhibition) at 10uM” value of the first is lower: -17% for the first, 13.9% for the second.

Going from `COc1cc(C=O)ccc1OCc1ccncc1` to `COc1ccc(/C=C2\SC(=S)N(Cc3cccnc3)C2=O)cc1C`, the “hERG current change (%, negative = inhibition) at 10uM” value falls from 16.5% to -3.04%.

First: O=C(O)CSCC(=O)N1CCN(c2ncnc3scc(-c4ccccc4)c23)CC1
Second: CC(C)(C)C(=O)N1CCN(c2ncnc3scc(-c4ccccc4)c23)CC1
The “hERG current change (%, negative = inhibition) at 10uM” value of the first is higher: 25.4% for the first, -30% for the second.

First: Fc1ccc(-c2csc3ncnc(N4CCN(c5ccccc5)CC4)c23)cc1
Second: Fc1ccc(-c2csc3ncnc(N4CCN(Cc5ccccc5)CC4)c23)cc1
The “hERG current change (%, negative = inhibition) at 10uM” value of the first is higher: 16.2% for the first, -2.14% for the second.

First: O=C(c1ccco1)N1CCN(c2ncnc3scc(-c4cccs4)c23)CC1
Second: O=C(c1ccco1)N1CCN(c2ncnc3scc(-c4ccccc4)c23)CC1
The “hERG current change (%, negative = inhibition) at 10uM” value of the first is higher: -63.9% for the first, -64.5% for the second.

First: Cc1ccc(-c2csc3ncnc(N4CCN(C(=O)c5ccccc5)CC4)c23)cc1
Second: Cc1ccc(-c2csc3ncnc(N4CCN(C(=O)c5ccco5)CC4)c23)cc1
The “hERG current change (%, negative = inhibition) at 10uM” value of the first is higher: -30.5% for the first, -89.9% for the second.

Compared with `c1ccc(N2CCN(c3ncnc4scc(-c5cccs5)c34)CC2)cc1`, `Cc1ccccc1N1CCN(c2ncnc3scc(-c4cccs4)c23)CC1` is lower in “hERG current change (%, negative = inhibition) at 10uM” value: 9.87% for the first, -1.45% for the second.

Compared with `O=C(c1ccco1)N1CCN(c2ncnc3scc(-c4ccc(F)cc4)c23)CC1`, `COc1ccc(-c2csc3ncnc(N4CCN(C(=O)c5ccco5)CC4)c23)cc1` is lower in “hERG current change (%, negative = inhibition) at 10uM” value: -70.2% for the first, -75.3% for the second.

Compared with `Cc1ccc(-c2csc3ncnc(N4CCN(c5ccccc5O)CC4)c23)cc1`, `Oc1ccccc1N1CCN(c2ncnc3scc(-c4ccccc4)c23)CC1` is lower in “hERG current change (%, negative = inhibition) at 10uM” value: 25.8% for the first, 4.04% for the second.

Going from `O=C(c1cccs1)N1CCCN(c2ncnc3scc(-c4ccccc4)c23)CC1` to `O=C(c1ccco1)N1CCN(c2ncnc3c(-c4ccccc4)nsc23)CC1`, the “hERG current change (%, negative = inhibition) at 10uM” value rises from -60.7% to -14.2%.

First: CS/C(=N\S(=O)(=O)c1ccccc1)c1ccccc1
Second: O=S(=O)(c1ccccc1)C(/C=N\O)/C=C/c1ccccc1 (centres unmarked)
The “hERG current change (%, negative = inhibition) at 10uM” value of the first is lower: 0.781% for the first, 4.57% for the second.

Going from `CC(C)n1c(C(F)(F)F)nc2cc(C(=O)N3CCOCC3)ccc21` to `O=C(CN1CCOCC1)Nc1cccc(C(F)(F)F)c1`, the “hERG current change (%, negative = inhibition) at 10uM” value falls from 16.3% to -3%.

Going from `O=C(O)C1Sc2[nH]c(=O)sc2C2c3cc(Cl)ccc3OC(=O)C12` (centres unmarked) to `O=c1cc(N2CCc3ccccc3C2)[nH]c(=O)n1-c1ccc(Cl)cc1`, the “hERG current change (%, negative = inhibition) at 10uM” value falls from 14.5% to 3.07%.

Compared with `Cc1ccc(NC(=O)Cc2noc3ccccc23)c(C)c1`, `N#Cc1cccc(NC(=O)Cc2ccccc2)c1` is higher in “hERG current change (%, negative = inhibition) at 10uM” value: 11.2% for the first, 13.6% for the second.

Compared with `O=S(=O)(CCc1nc2ccccc2o1)c1ccc(Cl)c(Cl)c1`, `O=C(CCN1CCN(Cc2ccccc2)CC1)NNC(=O)Cc1ccc(Cl)c(Cl)c1` is lower in “hERG current change (%, negative = inhibition) at 10uM” value: 13.4% for the first, -74.7% for the second.

Compared with `Cc1sc2ncnc(N3CCN(C(=O)c4ccco4)CC3)c2c1C`, `CCc1cc2c(N3CCN(C(=O)c4ccco4)CC3)ncnc2s1` is lower in “hERG current change (%, negative = inhibition) at 10uM” value: -61.8% for the first, -77.7% for the second.

First: CCc1cc2c(N3CCN(c4ccccc4)CC3)ncnc2s1
Second: CCc1cc2c(N3CCN(C)CC3)ncnc2s1.Cl
The “hERG current change (%, negative = inhibition) at 10uM” value of the first is lower: -43.5% for the first, -29% for the second.

Going from `CCc1cc(C(=O)N2CCN(C(=O)c3ccco3)CC2)sc1C` to `Cc1sc2nnn(CC(=O)N3CCN(C(=O)c4ccco4)CC3)c(=O)c2c1C`, the “hERG current change (%, negative = inhibition) at 10uM” value falls from 10.6% to -32.4%.

Going from `COc1ccc(-c2csc3ncnc(N4CCN(c5ccc(OC)cc5)CC4)c23)cc1` to `COc1ccc(-c2nsc3c(N4CCN(C(=O)c5ccco5)CC4)ncnc23)cc1`, the “hERG current change (%, negative = inhibition) at 10uM” value rises from -11.2% to 10.9%.

Compared with `CCc1cc2c(N3CCN(c4nnc(CC)s4)CC3)ncnc2s1.Cl`, `CCc1cc2c(N3CCCCC3)ncnc2s1.Cl` is higher in “hERG current change (%, negative = inhibition) at 10uM” value: -67.6% for the first, -7.21% for the second.

Going from `COc1cc(C(=O)N2CCN(c3ncnc4sc(C)c(C)c34)CC2)cc(OC)c1OC` to `CCN1CCN(C(=O)c2ccc3c(Cl)c4c(nc3c2)CCCC4)CC1`, the “hERG current change (%, negative = inhibition) at 10uM” value rises from -47.2% to 6.65%.

First: O=C(CSc1cn(CCNC(=O)c2ccccc2)c2ccccc12)NCC1CCCO1 (centres unmarked)
Second: CCc1ccc(C(=O)NNC(=O)CCN2CCN(Cc3ccccc3)CC2)cc1
The “hERG current change (%, negative = inhibition) at 10uM” value of the first is higher: -10.9% for the first, -19.8% for the second.

Going from `O=C(CNC(=O)c1cccs1)OCC(=O)c1ccccc1` to `Cc1ccc(NC(=O)COC(=O)CCC(=O)c2cccs2)cc1`, the “hERG current change (%, negative = inhibition) at 10uM” value falls from 8.55% to -6.94%.

Going from `O=C(c1cccnc1Nc1ccccc1F)N1CCOCC1` to `O=C(CN1CCOCC1)Nc1cccc(C(=O)Nc2cccc(C(F)(F)F)c2)c1`, the “hERG current change (%, negative = inhibition) at 10uM” value falls from 11.7% to -40.1%.

Going from `CCCc1nnc(NC(=O)CCC(=O)NC2CCCCCC2)s1` to `Cc1ccc2c(cnn2C(=O)CCC(=O)NC2CCCC2)c1`, the “hERG current change (%, negative = inhibition) at 10uM” value falls from 13.7% to -10.3%.

Compared with `C=CCNC(=O)COC(=O)CCC(=O)c1cccs1`, `COc1ccc(NC(=O)Cn2nnc(C(=O)NCc3cccs3)c2N)cc1` is higher in “hERG current change (%, negative = inhibition) at 10uM” value: 1.42% for the first, 13.9% for the second.

Going from `CCC(C)NC(=O)CSc1nc2ccsc2c(=O)n1-c1ccc(OC)cc1` (centres unmarked) to `COc1ccc(-c2nc3c(=O)n(C)c(=O)[nH]c3n2CCc2ccccc2)cc1`, the “hERG current change (%, negative = inhibition) at 10uM” value rises from -3.72% to 22.1%.

First: O=[N+]([O-])c1cccc(NNS(=O)(=O)c2ccccc2F)c1
Second: O=C(Nc1ccc(Cc2ccncc2)cc1)c1cccc([N+](=O)[O-])c1
The “hERG current change (%, negative = inhibition) at 10uM” value of the first is lower: -29.4% for the first, 13.6% for the second.

Compared with `O=c1c2c3c(sc2nc2n1N=C(c1cccs1)CS2)CCCC3`, `Cn1c(=O)c2c(nc(N3CCc4ccccc4C3)n2C)n(C)c1=O` is higher in “hERG current change (%, negative = inhibition) at 10uM” value: 5.12% for the first, 7.62% for the second.

Going from `COc1ccnc(CN(C)C(=O)C2CCC(=O)N(CCN(C)C)C2)c1` (centres unmarked) to `CCCCS(=O)(=O)N1CCC(C(=O)Oc2ccccc2OC)CC1`, the “hERG current change (%, negative = inhibition) at 10uM” value falls from 17.5% to -9.14%.

First: CCCCC(C(=O)O)C(C)CC(=O)Nc1nncs1 (centres unmarked)
Second: CCOc1ccc(CCNC(=O)CCC(=O)N2CCSc3ccccc32)cc1OCC
The “hERG current change (%, negative = inhibition) at 10uM” value of the first is higher: 13.1% for the first, -2.52% for the second.

Going from `O=C(Nc1cccc(Br)c1)/C(=C\c1cccnc1)NC(=O)c1ccco1` to `O=C(Nc1cccc(F)c1)/C(=C\c1cccnc1)NC(=O)c1ccco1`, the “hERG current change (%, negative = inhibition) at 10uM” value rises from -56.6% to -22.4%.

First: O=C(Nc1ccccc1)/C(=C/c1cccc(Br)c1)NC(=O)c1ccco1
Second: Cc1ccc(NC(=O)/C(=C/c2cccc(Br)c2)NC(=O)c2ccco2)cc1
The “hERG current change (%, negative = inhibition) at 10uM” value of the first is higher: 5.35% for the first, -28.1% for the second.

Going from `Cc1ccc(NC(=O)/C(=C\c2cccnc2)NC(=O)c2ccco2)cc1` to `O=C(Nc1ccccc1)/C(=C/c1cccnc1)NC(=O)c1ccco1`, the “hERG current change (%, negative = inhibition) at 10uM” value rises from -28.5% to -4.49%.

First: CC(=O)c1cccc(NC(=O)/C(=C\c2cccnc2)NC(=O)c2ccco2)c1
Second: O=C(Nc1cccc(Cl)c1)/C(=C\c1cccnc1)NC(=O)c1ccco1
The “hERG current change (%, negative = inhibition) at 10uM” value of the first is higher: -10.6% for the first, -67% for the second.

Compared with `CC(=O)c1cccc(NC(=O)/C(=C\c2ccco2)NC(=O)c2ccco2)c1`, `CC(=O)c1cccc(NC(=O)/C(=C/c2ccco2)NC(=O)c2ccco2)c1` is higher in “hERG current change (%, negative = inhibition) at 10uM” value: -64.3% for the first, -18.6% for the second.

Compared with `O=C(Nc1ccc2ccccc2c1)/C(=C/c1cccc(Br)c1)NC(=O)c1ccco1`, `CC(=O)c1ccc(NC(=O)/C(=C\c2ccco2)NC(=O)c2ccco2)cc1` is higher in “hERG current change (%, negative = inhibition) at 10uM” value: -68.6% for the first, -15.9% for the second.

First: COc1cc2[nH]c(=S)n(Cc3ccccc3)c(=O)c2cc1OC
Second: COc1ccccc1N1CCN(CCC(=O)Nc2cccc(Cl)c2)CC1.Cl
The “hERG current change (%, negative = inhibition) at 10uM” value of the first is higher: 11.4% for the first, -62.8% for the second.

Going from `CC(=O)Nc1ccc(C(=O)CSc2nc3ccccc3n2CC(=O)N2CCCC2)cc1` to `CCOc1ccccc1NC(=O)COC(=O)c1ccccc1SCC(=O)N1CCCC1`, the “hERG current change (%, negative = inhibition) at 10uM” value falls from 11.1% to 1.65%.

Going from `CCOc1cc2c(C#N)c(N3CCNCC3)nc(N)c2c(N)n1` to `N#Cc1cccc(NC(=O)CN2CCCCCC2)c1`, the “hERG current change (%, negative = inhibition) at 10uM” value falls from 5.41% to -10.9%.

Compared with `O=C(CN1CCN(Cc2ccccc2)CC1)Nc1cccc(S(=O)(=O)N2CCCCCC2)c1`, `O=C(Cc1ccccc1)Nc1cccc(S(=O)(=O)N2CCCCCC2)c1` is higher in “hERG current change (%, negative = inhibition) at 10uM” value: -76.3% for the first, -49.1% for the second.

Going from `COc1ccccc1N1CCN(CCC(=O)Nc2ccc3c(c2)OCO3)CC1` to `COc1ccccc1N1CCN(CCC(=O)Nc2ccc(F)cc2)CC1`, the “hERG current change (%, negative = inhibition) at 10uM” value rises from -26.7% to -19.3%.

Compared with `CC1CCN(CC(=O)Nc2cccc(C(=O)Nc3cccc(C(F)(F)F)c3)c2)CC1`, `CC1CN(CC(=O)Nc2cccc(C(=O)Nc3cccc(C(F)(F)F)c3)c2)CC(C)O1` (centres unmarked) is lower in “hERG current change (%, negative = inhibition) at 10uM” value: -37.3% for the first, -54.3% for the second.

Compared with `CC(=O)N1CCN(CC(=O)Nc2cccc(S(=O)(=O)N3CCCCCC3)c2)CC1`, `O=C(CNC1CCCCC1)Nc1ccc(S(=O)(=O)N2CCCCC2)cc1` is higher in “hERG current change (%, negative = inhibition) at 10uM” value: -23.3% for the first, 2.13% for the second.

Compared with `O=C(CN1CCN(Cc2ccccc2)CC1)Nc1cccc(C(F)(F)F)c1`, `O=C(CN1CCN(c2ccccc2)CC1)Nc1cccc(C(F)(F)F)c1` is higher in “hERG current change (%, negative = inhibition) at 10uM” value: -71.6% for the first, 2% for the second.

First: O=C(CCN1C(=O)/C(=C/c2cccc(Br)c2)SC1=S)NNC(=O)c1cccnc1
Second: O=C(CCN1CCN(Cc2ccccc2)CC1)NNC(=O)Nc1cccc(Cl)c1
The “hERG current change (%, negative = inhibition) at 10uM” value of the first is higher: 6.24% for the first, -47% for the second.

Going from `NNC(=O)CCN1CCN(Cc2ccccc2)CC1` to `O=C(CCN1CCN(Cc2ccccc2)CC1)Nc1cccc(Cl)c1`, the “hERG current change (%, negative = inhibition) at 10uM” value falls from 17% to -70.6%.

First: N#Cc1cccc(NC(=O)CN2CCN(Cc3ccccc3)CC2)c1
Second: Cl.O=C(CNC1CCN(Cc2ccccc2)CC1)Nc1ccc(S(=O)(=O)N2CCCCC2)cc1
The “hERG current change (%, negative = inhibition) at 10uM” value of the first is higher: -65.1% for the first, -69.7% for the second.

First: O=C(CNC1CCCC1)Nc1ccc(S(=O)(=O)N2CCCCC2)cc1
Second: Cl.O=C(CCN1CCCCC1)Nc1cccc(Cl)c1
The “hERG current change (%, negative = inhibition) at 10uM” value of the first is higher: -0.797% for the first, -35.9% for the second.
